KDM4E inh = JMJD2E (human) inhibition; B2RXH2; JMJD2E catalytic domain, FDH-coupled NADH fluorescence (FDH is formaldehyde dehydrogenase); Potency, µM (doses to about 57.1 µM), for the others: top-dose activity change, negative = inhibition, hits mostly inhibitors; 1.6% of 230,000 active; AID 2147;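 note: potency is the fitted concentration of half-maximal effect; 0% = wells with enzyme and -100% = buffer wells without enzyme; nearly all actives have a fitted effect of over 50% in size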
PNC assembly inh = inhibitors of perinucleolar compartment assembly; PC3M PTB-GFP, PNC prevalence imaging, 16 h; active compounds read low; activity change (PNC), negative = inhibition, % at 10 µM; 3.1% of 140,000 active; AID 2417;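 active = readout at or below -70, meaning at least 70% loss of cells showing the perinucleolar compartment, a nuclear body marking cancer cells; inconclusive = readout between -30 and a set limit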;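 note: plate controls were DMSO wells for no effect and camptothecin positive control wells for full effect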
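Read-out is percentage of cells bearing a perinucleolar compartment, from automated 20x imaging of fixed, Hoechst-stained PC3M PTB-GFP cells. Cells were seeded 4 h, then exposed 16 h to compound (23 nl of library stock) in duplicate plates.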
HPGD inh = inhibitors of human 15-hydroxyprostaglandin dehydrogenase (HPGD) | P15428 | purified HPGD, NADH fluorescence kinetic, PGE2 substrate | Potency, µM, for the others: at the highest dose activity change, negative = inhibition, hits mostly inhibitors | 4.3% of 150,000 active | AID 894; note: potency is the fitted concentration of half-maximal effect
Target sequence (P15428 whole entry, looked up): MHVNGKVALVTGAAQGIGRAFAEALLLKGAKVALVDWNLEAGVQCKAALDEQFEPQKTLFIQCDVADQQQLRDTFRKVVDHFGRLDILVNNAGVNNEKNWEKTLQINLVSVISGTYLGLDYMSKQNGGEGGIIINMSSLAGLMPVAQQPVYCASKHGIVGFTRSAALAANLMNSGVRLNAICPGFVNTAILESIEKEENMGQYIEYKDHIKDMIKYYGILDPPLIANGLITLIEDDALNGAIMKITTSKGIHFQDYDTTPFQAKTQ
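20 nM HPGD preincubated 15 min at room temperature with compound in 50 mM Tris-HCl pH 8, 0.01% Tween 20. Started with 1 mM NAD+ and 30 uM prostaglandin E2; NADH fluorescence (360/450 nm) read 5 times over 30-s intervals, last minus first.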
ALDH1A1 inh = inhibitors of human aldehyde dehydrogenase 1A1; Purified ALDH1A1, NADH fluorescence, propionaldehyde substrate; Potency, µM (highest dose often 75.3 µM), inactives show at the top dose activity, negative = inhibition, most hits filed as inhibitors; 7.3% of 220,000 active;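 note: potency is the fitted concentration of half-maximal effect; plate controls were no enzyme wells and a reference inhibitor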
* hit, by the source's call; [ ] = another dose, or the depositor's remark. Rows were chosen to be rich in hits. Some 11% of all compounds tested hit in one or more screens of this group. Unless noted, calls come from the whole dose curve; as a rule, active = well fitted inhibition curve with a large enough effect (not every such curve was filed as active); inconclusive = small, poorly fitted or top-dose-only effect, or another doubt; inactive = no such curve, though single readings can be large or run the other way. Unless noted, % is set by controls: 0 for no effect and ±100 for the full control effect.

`O=C(CSc1n[nH]c(-c2ccccc2O)n1)N1CCCc2ccccc21` gave KDM4E inh -28%, PNC assembly inh -25, HPGD inh 10µM* and ALDH1A1 inh 2%.
Screening C/C(=N\NC(=O)C(=O)Nc1c(C)n(C)n(-c2ccccc2)c1=O)c1ccncc1 returned KDM4E inh 1%.
COC(=O)c1cccc(NC(=O)c2cc(OC)c(OC)c(OC)c2Br)c1 was read as KDM4E inh -6%, PNC assembly inh 3, HPGD inh inconclusive and ALDH1A1 inh 40µM*.
`Cc1ccc(N=Cc2c(C)[nH]n(-c3nc4ccccc4[nH]3)c2=O)cc1` gave KDM4E inh inconclusive, PNC assembly inh -81*, HPGD inh -16% and ALDH1A1 inh -5%.
CCOC(=O)C1=NN(C(=O)c2ccco2)C2(CC2)C1 was read as KDM4E inh -6%, PNC assembly inh inconclusive, HPGD inh -3% and ALDH1A1 inh 6%.
`S=c1nc(-c2nc(=S)[nH]c3c2CCCCCCCCCC3)c2c([nH]1)CCCCCCCCCC2` gave HPGD inh -8% and ALDH1A1 inh 0%[13.5 µM].
Screening Cc1cc(C)c2cc(CN(CCO)C(=O)Nc3ccc(Cl)cc3)c(=O)[nH]c2c1 returned KDM4E inh inconclusive, PNC assembly inh -10, HPGD inh inconclusive and ALDH1A1 inh inconclusive.
`CC(Cl)C(=O)Nc1ncc(C(F)(F)F)cc1Cl` (stereo unspecified) gave KDM4E inh inconclusive, PNC assembly inh 1, HPGD inh -20% and ALDH1A1 inh 7.1µM*.
`CCc1ccccc1NC(=O)CN(C)C(=O)Cn1ncc(Cl)c(Cl)c1=O` gave KDM4E inh -4%, PNC assembly inh -28, HPGD inh -4% and ALDH1A1 inh 0%.
O=C(CCc1ccccc1)n1nc(-c2ccco2)nc1SCc1ccccc1 was read as KDM4E inh 7%, PNC assembly inh inconclusive, HPGD inh 8.9µM* and ALDH1A1 inh 5%.
For CC(C)OCCCNc1ncc2c(n1)CC(c1cccs1)CC2=O (stereo unspecified) the results were KDM4E inh inconclusive and ALDH1A1 inh -1%.
For C/C(=N\O)C(=O)NCCN(C)C the results were KDM4E inh -3%, PNC assembly inh inconclusive, HPGD inh 3% and ALDH1A1 inh 13%.
Screening O=C(CNC(=S)N(Cc1ccccc1F)C1CCCCC1)NCC1CCCO1 (stereo unspecified) returned KDM4E inh 4% and ALDH1A1 inh 7.1µM*.
Screening O=C(COC(=O)c1ccc(Br)o1)Nc1cccc(S(=O)(=O)N2CCCCCC2)c1 returned KDM4E inh -4%, PNC assembly inh 4, HPGD inh -9% and ALDH1A1 inh -8%.
For COc1ccc(CNC(=O)c2cc(-c3ccco3)on2)cc1 the results were KDM4E inh -1%, PNC assembly inh -3, HPGD inh -14% and ALDH1A1 inh 3.5µM*.
For Cc1ccc(NC(=O)CSc2nnc(-c3ccccn3)n2N)c(Br)c1 the results were KDM4E inh 18%.
`Cc1nc(=S)c2ccccc2[nH]1` gave KDM4E inh -4%, PNC assembly inh -29, HPGD inh -15% and ALDH1A1 inh 7.1µM*.
Screening Cc1c[nH]c(=O)n(CCCN2CCN(c3ccccc3OCC(F)(F)F)CC2)c1=O returned KDM4E inh -8%, HPGD inh -2% and ALDH1A1 inh 4%.
N#C/C(=C\c1ccc(F)c(F)c1)C(=O)NC1CCCCC1 was read as KDM4E inh 8%, PNC assembly inh inconclusive, HPGD inh 0% and ALDH1A1 inh 11%.
`Cc1ncsc1C(=O)N1CCCC(CNS(=O)(=O)c2cccs2)C1` (stereo unspecified) gave KDM4E inh 0% and ALDH1A1 inh -14%.
For CC(=O)Nc1cccc(-c2nc3ccccc3s2)c1 the results were KDM4E inh inconclusive and ALDH1A1 inh -7%.
CCOc1ccc(NC(=O)CN2CCN(C3c4ccccc4-c4ccccc43)CC2)cc1 was read as KDM4E inh -3%, PNC assembly inh 7, HPGD inh -17% and ALDH1A1 inh 11µM*.
For CC(C)Cc1nnc(NS(=O)(=O)Cc2ccccc2)s1 the results were KDM4E inh -4%, PNC assembly inh inconclusive, HPGD inh 20µM* and ALDH1A1 inh 13µM*.
For Cn1c(=O)[nH]c(=O)c2c1nc(Br)n2CCSc1nnnn1-c1ccccc1 the results were KDM4E inh -6%, PNC assembly inh -19, HPGD inh -7% and ALDH1A1 inh -3%.
For NC(=O)c1c(NC(=O)CSc2nnc(-c3ccco3)n2-c2ccccc2)sc2c1CCC2 the results were KDM4E inh inconclusive, PNC assembly inh -10, HPGD inh 28µM* and ALDH1A1 inh inconclusive.

From PubChem
